The campaign covered roughly 48,000 compounds. About 13,000 (27%) showed an effect of 50% or more. This is one part of the list.
What follows are compounds tested on Wolbachia pipientis (assay: Anti-Wolbachia Cell-Based Screen). Conditions: 5 µM.
Format: functional
Set-up: scale not given: in the data most compounds retested in dose-response had high values

SMILES | Percent Effect
COc1ccnc(N2CCc3ccc(OC(F)F)cc3C2)n1 | 18.95%
CO[C@H]1CN(C(=O)c2cn3cc(C)ccc3n2)CC[C@@]12CCCO2 | 93.74%
CC(C1CCN(Cc2ccc(N(C)C)nc2)CC1)N(C)C (configuration not stated) | 14.62%
O=C(C1CC1)N1CCC(Oc2ccccc2Cl)CC1 | -14.42%
CCc1cc(NCCc2ccc(O)cc2)n2nccc2n1 | 12.11%
Cc1oc(-c2ccc(F)cc2F)nc1CN1C[C@@H](C)O[C@@H](C)C1 | 30.19%
COc1cccc(-c2nc(C)c(C(=O)N[C@@H](C)C(=O)O)s2)c1 | -5.733%
CS(=O)(=O)N1Cc2nccn2CC(CN2CCCC2)C1 (configuration not stated) | -0.3251%
Cc1ncnc2c1CCN(C(=O)c1ccoc1)CC2 | -3.432%
COCCN(Cc1cc(O)nc2ccccc12)C(=O)NC(C)C | 129.1%
O=C(c1ccoc1)N1C[C@@H]2CN(c3ncccn3)C[C@@H]2C1 | -12.12%
CCOc1cccc(COC(=O)c2ccc(F)cn2)n1 | -9.322%
CC(C)c1noc(CCC(=O)NC(C)c2nnc3n2CCC3)n1 (configuration not stated) | -10.52%
O=C(O)c1ccc(CCNC(=O)C2(c3ccccc3)CC2)cc1 | 2.318%
CC(NCc1ccc(C(N)=O)cc1)c1ccc(Cl)c(Cl)c1.Cl (configuration not stated) | -6.625%
COc1cc(N2CCCC(c3ncc[nH]3)C2)ncn1 (configuration not stated) | -14.93%
Cc1ccc(-c2nnc(CCC(=O)NCc3cn(C)nc3C)o2)s1 | -9.163%
CCC[C@H]1CN(S(=O)(=O)c2ccc(CC)s2)C[C@@H]1N | -3.149%
CCc1nc(NS(=O)(=O)c2ccc(C)cc2Cl)no1 | -7.333%
CNC(=O)c1cc(-n2ccnc2-c2cnc(N(C)C)nc2)ccc1OC | -13%
CCC[C@@H]1CN(C(=O)c2c(F)ccc(C)c2Cl)C[C@H]1C(=O)O | 10.65%
CCN1CCCC(CNC(=O)CCc2ccc(OC)c(F)c2)C1 (configuration not stated) | -5.052%
Cc1ccc(C)c(-n2cc(CN3CCOCC3)c(-c3ccccc3)n2)c1 | 9.149%
O=C(c1csc(-c2nnc[nH]2)n1)N1CCCCC1Cn1cccn1 (configuration not stated) | 114.8%
Cn1nccc1-c1ncc2c(c1C(=O)O)CCN(Cc1cccnc1)C2.O=C(O)C(F)(F)F.O=C(O)C(F)(F)F | -4.341%

SMILES | Percent Effect
CCN1CCOCC2(CCCN(c3nncs3)C2)C1 (configuration not stated) | -9.534%
CC(c1cccc(S(N)(=O)=O)c1)N(C)CCCOc1ccccc1 (configuration not stated) | 114.5%
O=C(c1ccccc1)N1CC2(CCNC2)OCc2ccccc21 (configuration not stated) | 116.8%
CN(C)Cc1cnc2n1CCN(C(=O)Cc1ccc(F)cc1)CC2.O=C(O)C(F)(F)F | -6.028%
CN(CC(=O)N1CCC(Oc2ccccc2)CC1)c1cnccn1 | -0.02384%
COc1ccc(CN2C[C@@H]3CN(C(=O)c4ccsc4)C[C@@H]3C2=O)cc1 | -7.26%
O=c1n(CCNCc2ccc3ccccc3c2)nc2ccccn12 | 96.37%
CCc1cnc(CN(C)C2CCN(CCn3cc(C#N)cn3)C2)o1 (configuration not stated) | 85.15%
O=C(CCn1cncn1)NC1CCc2nccn2C1 (configuration not stated) | 104.2%
CCC(C(=O)NCc1ccncc1)N(c1cccc(Cl)c1)S(C)(=O)=O (configuration not stated) | -1.901%
CCCc1n[nH]cc1C(=O)N1CCC(c2nccn2CCOC)CC1 | -3.808%
COCCN1C(=O)CCC12CCN(c1ncc(F)cn1)CC2.O=C(O)C(F)(F)F | 4.325%
CS(=O)(=O)N1C[C@@H]2CC[C@H](C1)N(C(=O)CCc1ccsc1)C2 | 10.69%
Cc1ccc(-c2cc(C(=O)NCCN3CCOCC3)n[nH]2)s1 | 2.618%
CC(C)c1noc(CCNC(=O)C2COc3ccccc3C2)n1 (configuration not stated) | -14.38%
NCC1Cc2cc(-c3cncc(C(=O)N4CCOCC4)n3)cc(Cl)c2O1 (configuration not stated) | -2.851%
CC(O)(CN1CCC(O)CC1)c1cccc(C(F)(F)F)c1 (configuration not stated) | 104.1%
Cn1c(=O)ccn(CC(=O)NCC2Cc3ccccc3O2)c1=O (configuration not stated) | 4.727%
Cc1csc(Nc2nccnc2C2CCCN2C(=O)C(C)C)n1 (configuration not stated) | 0.9263%
CNc1ncc(CN(C)C(=O)[C@@]23CNC[C@@H]2CN(C2CCCC2)C3)cn1 | 3.616%
O=C(O)C(F)(F)F.O=C([C@H]1COC[C@H]2CN(C3CCCC3)C[C@H]21)N1CCCCO1 | -5.445%
Cc1ccc2c(c1)nc1n2[C@@H](CNC(=O)c2cccnc2)COC1 | -3.716%
CNC(=O)C1(Cc2cc(C(C)C)no2)CCN(Cc2cccnc2)C1 (configuration not stated) | 113.2%
O=C(O)c1cccc(CN2CCCC(c3ccn[nH]3)C2)c1 (configuration not stated) | 109.3%
N#Cc1ccc(OCCNc2cccc(C(=O)N3CCOCC3)c2)cc1 | -3.52%

SMILES | Percent Effect
Cc1ccc(-c2cc(C(F)(F)F)nc(N3CCOCC3)n2)s1 | 100.5%
Cc1cc(CN2C[C@H]3CC[C@@H]2CN(Cc2c(C)noc2C)C3)ccc1F | -0.5585%
CN(CC1(O)CCCN(Cc2cccc(F)c2F)C1=O)C1CCCCC1 (configuration not stated) | 6.301%
O=C(O)c1cc(-c2cccs2)nc2c(Cl)cnn12 | 80.97%
Cn1cc(C2CC3(CCN(C(=O)c4ccsc4)CC3)NC2=O)cn1 (configuration not stated) | -8.602%
COc1ccc(OC2CCN(C(=O)C(C)Cn3cccn3)CC2)cc1 (configuration not stated) | -7.925%
CC(C)C(C)(O)CNc1cccc(F)c1C#N (configuration not stated) | 29.17%
C=Cc1cccc(CN2C[C@@H](CN(C)CC)[C@@H](CO)C2)c1 | -5.546%
CC(C)c1noc(CCNC(=O)NCC2COc3ccccc3O2)n1 (configuration not stated) | 100.4%
Cc1ccc(CN2CCC3(CC2)C(=O)N(CC(C)C)CCN3C)o1.O=C(O)C(F)(F)F.O=C(O)C(F)(F)F | -29.49%
Cc1ncc(S(C)(=O)=O)c(N2Cc3ccccc3C2)n1 | 20.01%
CC(NCc1cccn1C)c1noc(-c2ccc(Cl)cc2)n1 (configuration not stated) | -2.056%
O=C(Nc1cc(C2CCOCC2)[nH]n1)c1cc[nH]n1 | -3.397%
CC(=O)NCCC1CCCCN1S(=O)(=O)c1ccc2ccccc2c1 (configuration not stated) | 104.3%
Cc1csc(CNC(=O)N(C)Cc2nnc3n2CCC3)n1 | -16.98%
CCN(CCn1cccn1)Cc1nc(-c2ccc(F)cc2)oc1C | 16.6%
CN(C)C1(CNc2ncc(Br)cn2)CCOCC1 | 25.75%
CC1(C)C[C@H](CCNC(=O)c2ccncc2)c2ccccc2O1 | 152.5%
O=C(CCCOc1ccc(F)cc1F)N1CCCC1Cn1cccn1 (configuration not stated) | 4.503%
Cc1cc(C(=O)NCCc2nc3c(s2)CCCC3)n(C)n1 | 113.4%
CC(C)N(C)Cc1cnc2n1CCN(C(=O)Cc1cccs1)C2C.O=C(O)C(F)(F)F (configuration not stated) | 0.7731%
COc1ccccc1C(O)CNCc1c(C(C)C)nn(C)c1N(C)C (configuration not stated) | 2.712%
Cc1cc(Br)oc1C(=O)N1CCC(N(C)C)CC1 | -50.6%
COc1ncc(NS(=O)(=O)c2cccc(C)c2)c(OC)n1 | 20.6%
CC[C@H](C)Nc1nccc(-c2cnc3sc(C)cn3c2=O)n1 | 91.04%

SMILES | Percent Effect
Cc1cccc(CN2C[C@@H]3CN(C4CCOCC4)C[C@@H]3C2=O)c1.O=C(O)C(F)(F)F | 2.907%
Cc1nn(C)c2nc(-c3ccccn3)nc(NCCCOC(C)C)c12 | -17.61%
COc1cc(C)sc1C(=O)NCCC(=O)N(C)Cc1ccccc1 | -13.22%
O=C(NCc1ccccn1)[C@@]12CCO[C@@H]1CCN(Cc1ccccn1)C2.O=C(O)C(F)(F)F.O=C(O)C(F)(F)F.O=C(O)C(F)(F)F | 100.7%
CC(=O)N1N=C(c2cccs2)OC1C(=O)Nc1ccccc1 (configuration not stated) | 103.8%
Cc1cccc(C(C)CNS(=O)(=O)CCCC#N)c1 (configuration not stated) | 5.748%
COc1ccc(C(=O)NC2CC2)c(OC2CCN(CC3CC3)CC2)c1 | 4.837%
O=C(NCC1CCOC1)c1ccc(-c2ccccc2)[nH]c1=O (configuration not stated) | 96.09%
COCCC1(CNC(=O)NCC2CN(C)CCN2C)CCC1 (configuration not stated) | -22.96%
COCCC(=O)N1CCN(C)c2ncccc2C1 | -0.6435%
CN(C)C(=O)c1n[nH]c2c1CN(CC1CCCCC1)C2.O=C(O)C(F)(F)F.O=C(O)C(F)(F)F | 93.81%
CNC(=O)CN1CC[C@H]2CN(C(=O)c3ccoc3)C[C@H]2C1.O=C(O)C(F)(F)F | 90.52%
CC(C)CN1CC[C@H](c2nnc(COc3ccc(F)cc3)o2)C1 | 3.256%
CN(C)c1nccc(N2CCO[C@H]3CN(Cc4nccn4C)C[C@H]32)n1.O=C(O)C(F)(F)F | 90.41%
CCc1ccccc1OCCN(C)C(=O)CCN1CCCCO1 | -13.9%
CN(C)C[C@H]1C[C@@H](CO)CN(C(=O)CCc2nc(Cl)n[nH]2)C1 | -2.145%
CC(C)c1cc(NCC(O)c2ccncc2)n2nccc2n1 (configuration not stated) | -8.35%
CCO[C@@H]1CO[C@@]2(CCCN(Cc3scnc3C)C2)C1.O=C(O)C(F)(F)F | -0.3895%
CC1(C)CC(N(Cc2cccnc2)Cc2cccnc2)CC(C)(C)N1.O=C(O)CC(O)(CC(=O)O)C(=O)O | 81.01%
COCCCN1CC2(CCCN(c3ncc4nc[nH]c4n3)C2)CCC1=O (configuration not stated) | -4.995%
O=C([C@@H]1CC[C@@H]2[C@@H](CCN2c2ncccn2)O1)N1CCCO1 | 3.223%
COCc1noc(CCNc2nc(CC3CC3)nc3c2CCNCC3)n1 | -2.883%

Reference: ChEMBL document CHEMBL3988442, “University of Dundee, Small-Polar-MMV Screening Library” (2021)
